# Reference: PubChem BioAssay (NCATS)
# Where “and” joins values, the source holds several entries; their conditions need not be identical. Identical values can stand only once. Values without a mark were called inactive. Records with an inconclusive call do not appear. A call without a number means that no potency is given here. Calls of active or inactive are those of the source. Unless noted, the call rests on the fitted dose curve; in most records, active means well fitted curve in the direction sought with a large enough effect; inconclusive means small, poorly fitted or top-dose-only effect, or another doubt; inactive means no such curve, though single readings can be large; an effect the other way counts as inactive or inconclusive.
# How the values were obtained:
# [1] = molecular target: Cytochrome P450 1A2 (Homo sapiens) (UniProt P05177); experiment: p450-cyp1a2 (AID 410; calls by dose curve; further: potency means the concentration at half of the fitted maximal effect)
# Procedure, shortened: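 20nM CYP1A2 with 100uM Luciferin-ME (at Km) in 100mM KPO4; compound preincubated 10 min, NADPH regeneration added, 60 min at room temperature. Luciferin quantified by luminescence after detection reagent; normalized to 57 uM furafylline.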
# [2] = molecular target: Glucocorticoid receptor (Homo sapiens) (UniProt P04150); experiment: GR-GFP Redistribution (AID 450;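 active means compounds whose dose series gives a full or clear partial fitted curve of increased nuclear translocation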; further: potency means the concentration at half of the fitted maximal effect); conditions: U2OS GR-GFP nuclear translocation, laser cytometry, 2 h
# [3] = molecular target: Glucocorticoid receptor (Homo sapiens) (UniProt P04150); experiment: GR-EFC Redistribution (AID 451; calls by dose curve; further: potency means the concentration at half of the fitted maximal effect); conditions: CHO-K1 GR-EFC translocation, beta-gal luminescence, 2 h
# Procedure, shortened: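 CHO-K1 cells expressing nuclear EA and GR-ED fragments of b-gal; compounds titrated up to 46 uM final, 2 h at 37 C. GR nuclear translocation read as complemented b-gal luminescence after 1 h RT detection.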
# [4] = molecular target: Mitogen-activated protein kinase 10 (Mus musculus) (UniProt Q61831); experiment: JNK3 AlphaScreen Assay (AID 530; active means well fitted curve in either direction with a large enough effect, not every such curve was filed as active;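 further: kinase came from lysate of stimulated human HepG2 cells; signal reports phosphorylation of biotinylated GST-cJun 1-79 at Ser73 with 10 µM ATP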)
# Procedure, shortened: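 Pre-activated (IL-1β/TNFα) JNK3 in HepG2 lysates phosphorylates biotin-GST-cJun(1-79), 10 uM ATP; anti-phospho-cJun(Ser73) AlphaScreen read at room temperature, pH 7.6 Tris buffer. Compounds pre-incubated 15 min as titrations.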
# [5] = molecular target: 3',5'-cyclic-AMP phosphodiesterase 4B (Homo sapiens) (UniProt Q07343); experiment: qHTS Assay for Inhibitors of PDE-IV (AID 607; active means well fitted activation curve with a large enough effect in the main read-out, with a control signal flat, not every such curve was filed as active)
# Procedure, shortened: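 Cell-based read-out of cAMP via a modified cyclic nucleotide-gated channel and membrane potential dye (535/590 nm) in HEK293 cells expressing PDE4 endogenously. Compounds tested up to 22.9 uM final; 100 uM RO 20-1724 reference.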
# [6] = molecular target: Cytochrome P450 2C9 (Homo sapiens) (UniProt P11712); experiment: qHTS Assay for Inhibitors and Substrates of Cytochrome P450 2C9 (AID 883); further: nearly all actives have a fitted effect of over 60% in size; further: potency means the concentration at half of the fitted maximal effect
# Procedure, shortened: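 10nM CYP2C9 + 100uM Luciferin-H (=KM), 25mM KPO4; cpd 10 min 37C; NADPH regen, 60 min 37C; stop/detect with P450 Glo-Buffer 20 min; luminescence. Norm. to 57uM sulphaphenazole as full inhibition.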
# [7] = molecular target: Cytochrome P450 2D6 (Homo sapiens) (UniProt P10635); experiment: qHTS Assay for Inhibitors and Substrates of Cytochrome P450 2D6 (AID 891); further: nearly all actives have a fitted effect of over 60% in size; further: potency means the concentration at half of the fitted maximal effect;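 on activity change, negative = inhibition: luciferin methyl ether substrate demethylated by CYP2D6 with NADPH regeneration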
# Procedure, shortened: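 Human CYP2D6 (5 nM) with 30 uM Luciferin-ME EGE (at Km) in 100 mM KPO4, compound preincubated 10 min, then NADPH regeneration system for 60 min at room temperature. Luciferin read by luminescence; normalized to 1.43 uM quinidine.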
# [8] = molecular target: Cytochrome P450 2C19 (Homo sapiens) (UniProt P33261); experiment: qHTS Assay for Inhibitors and Substrates of Cytochrome P450 2C19 (AID 899); further: nearly all actives have a fitted effect of over 60% in size; further: potency means the concentration at half of the fitted maximal effect
# Procedure, shortened: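 Luminescent read-out of luciferin formed from Luciferin-H EGE (10uM, equal to KM). Enzyme 5nM in 50mM KPO4; compound added, 10 min at 37C, then NADPH regenerating system for 60 min at 37C. Full inhibition defined by 57uM ketoconazole.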
# [9] = AP1 Signaling Pathway (AID 357; active means well fitted curve in either direction with a large enough effect, not every such curve was filed as active;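 further: ME-180 reporter cells stimulated with EGF at its EC50 level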); conditions: ME-180 AP-1-bla reporter, EGF-induced, beta-lactamase ratio, 5 h; at 17.2 µM (top of the series) unless noted
# Procedure, shortened: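 A ratiometric CCF4 readout (405 nm excitation; 460 and 530 nm emission) quantified AP-1-driven beta-lactamase in ME-180 cells after 5 h with compound and EC50 EGF; AC50 values were derived for activators and inhibitors.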
# [10] = Stat Signaling Pathway (AID 446; active means well fitted curve in either direction with a large enough effect, not every such curve was filed as active;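 further: ME-180 cervical cancer cells given 40 pM IL-6 alongside compound; SIE-controlled beta-lactamase reporter measured as 460/530 nm FRET emission ratio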)
# Procedure, shortened: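 Reporter line: ME-180 cervical carcinoma, SIE-beta-lactamase. Treatment: compound with 40 pM IL-6, 5 hrs, 37 C, in low-serum OPTI-MEM with 10 mM HEPES pH 7.3. Detection: 460/530 nm fluorescence.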
# [11] = qHTS Assay for Identification of Small Molecule Agonists for Hypoxia Response Element Signaling Pathway (AID 914; active means well fitted activation curve with a large enough effect in the signal ratio, with a control signal flat, not every such curve was filed as active; the % refers to the signal ratio); conditions: ME-180 (cervical carcinoma) HRE-bla reporter, beta-lactamase ratio, CoCl2, 17 h; activation: active compounds read high
# Procedure, shortened: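 Read-out: CCF4 FRET ratio of 460nm to 530nm emission (excitation 405nm) after 2.5 hours at room temperature, taken from HRE-bla ME-180 cells that had been exposed to compound and EC50 CoCl2 for 17 hours.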
# [12] = molecular target: Guanine nucleotide-binding protein G(i) subunit alpha-1 (Homo sapiens) (UniProt P63096); experiment: qHTS Assay for Inhibitors of RGS12 GoLoco Motif Activity (Green Fluorophore) (AID 879);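 further: negative values mean loss of peptide binding seen as reduced polarization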
# Procedure, shortened: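 Fluorescence polarization assay: 50 nM Gαi1 with 10 nM FITC-labeled RGS12 GoLoco peptide in 10 mM Tris pH 7.5, 150 mM NaCl, 0.1 mM GDP, 0.05% NP40, 10 min at room temperature with compound.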
# [13] = molecular target: Pyruvate kinase PKM (Homo sapiens) (UniProt P14618); experiment: qHTS Assay for Activators of Human Muscle Pyruvate Kinase (AID 954; active means well fitted curve in the direction sought with a large enough effect, not every such curve was filed as active)
# Procedure, shortened: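 Human PKM2 activity is measured as ATP generation, detected by luciferase-coupled luminescence. The enzyme (0.1 nM) acts on 0.5 mM PEP and 0.1 mM ADP for 1 h at ambient temperature; data are normalized to uninhibited and full-inhibition wells.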
# [14] = molecular target: Alpha-galactosidase (Coffea arabica) (UniProt Q42656); experiment: Counterscreen for Glucocerebrosidase Inhibitors: qHTS Assay for Coffee Bean alpha-Galactosidase at pH 4.5 (AID 957)
# Procedure, shortened: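 Coffee bean enzyme (2 nM) with 80 uM 4-methylumbelliferyl alpha-D-galactopyranoside in 50 mM citric acid, 0.005% Tween-20, pH 4.5, 20 min at room temperature; compounds 0.7 nM–77 uM. Stopped at pH 10, fluorescence 365/440 nm; AC50 from Hill fits.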
# [15] = molecular target: Alpha-galactosidase A (Homo sapiens) (UniProt P06280); experiment: Counterscreen for Glucocerebrosidase Inhibitors: qHTS Assay for Human alpha-Galactosidase at pH 4.5 (AID 992)
# Procedure, shortened: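 Quantitative HTS: compounds tested from 0.7 nM up to 77 uM against 2 nM enzyme with 80 uM 4-MU alpha-D-galactopyranoside. The 20 min room-temperature reaction is stopped with 1M NaOH/1M glycine, pH 10.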
# [16] = molecular target: alpha-glucosidase (Oryza sativa, rice) (UniProt Q653V4); experiment: Counterscreen for Glucocerebrosidase Inhibitors: qHTS Assay for Rice alpha-Glucosidase at pH 5.0 (AID 997)
# Procedure, shortened: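 Rice alpha-glucosidase (4 nM final) with 400 uM 4-methylumbelliferyl-alpha-D-glucopyranoside in citrate buffer pH 5.0, 20 min at room temperature, stopped at pH 10; fluorescence 365/440 nm, compounds 0.7 nM–77 uM, AC50 from Hill fits.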
# [17] = molecular target: Alpha-galactosidase (Coffea arabica) (UniProt Q42656); experiment: Counterscreen for Glucocerebrosidase Inhibitors: qHTS Assay for Coffee Bean alpha-Galactosidase at pH 5.9 (AID 998)
# Procedure, shortened: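 Green coffee bean enzyme (2 nM) with 4-methylumbelliferyl alpha-D-galactopyranoside (80 uM) in 50 mM citric acid, 0.005% Tween-20, pH 5.9, 20 min at room temperature; compounds 0.7 nM–77 uM. Stopped at pH 10, fluorescence Ex365/Em440; Hill-fit AC50.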
# [18] = NFAT Signaling Pathway (AID 444; active means well fitted curve in either direction with a large enough effect, not every such curve was filed as active;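 further: carbachol stimulus at about its EC50 of 1 µM final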); conditions: Jurkat NFAT-bla M1, carbachol, beta-lactamase ratio, 5 h; at 17.2 µM (top of the series) unless noted
# Procedure, shortened: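 Jurkat cells with NFAT-driven β-lactamase reporter and co-expressed M1 receptor, stimulated with carbachol (final 1 uM, ~EC50), compound titration, 5 h at 37 °C. CCF4 loaded 1 h at RT; 460/530 nm ratio gave %activity and AC50.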
# [19] = molecular target: Cytochrome P450 3A4 (Homo sapiens) (UniProt P08684); experiment: qHTS Assay for Activators of Cytochrome P450 3A4 (AID 885); further: nearly all actives have a fitted effect of over 65% in size
# Procedure, shortened: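 Signal was normalized against complete inhibition by 57 uM ketoconazole. The reaction used 20nM CYP3A4 with 25uM Luciferin-PPXE, 10-min compound preincubation and a 60-min NADPH-supported step at RT.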
# [20] = molecular target: Muscarinic acetylcholine receptor M1 (Rattus norvegicus) (UniProt P08482); experiment: qHTS Assay for Antagonists of Acetylcholine Muscarinic M1 Receptor: Measurement of IP-One Response (AID 944); further: nearly all actives have a fitted effect of over 75% in size
# Procedure, shortened: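 CHO cells stably expressing rat M1, pretreated 10 min with compound, then stimulated 30 min with carbachol at EC80 (200 nM) in LiCl-containing buffer pH 7.4; IP1 accumulation read by HTRF competition (665/620 nm).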
# [21] = molecular target: Pyruvate kinase (Leishmania mexicana) (UniProt Q27686); experiment: qHTS Validation Assay for Inhibitors of Leishmania Mexicana Pyruvate Kinase (AID 945)
# Procedure, shortened: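 Substrate mix (0.5 mM PEP, 0.1 mM ADP, 7 mM MgCl2, 50 mM KCl, pH 7.2 imidazole) received compound by pin tool, then 0.2 nM LmPYK E451W. After 1 h at room temperature, PKLight was added and luminescence measured.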
# Chain of 3',5'-cyclic-AMP phosphodiesterase 4B (Homo sapiens) (Q07343 whole entry, looked up): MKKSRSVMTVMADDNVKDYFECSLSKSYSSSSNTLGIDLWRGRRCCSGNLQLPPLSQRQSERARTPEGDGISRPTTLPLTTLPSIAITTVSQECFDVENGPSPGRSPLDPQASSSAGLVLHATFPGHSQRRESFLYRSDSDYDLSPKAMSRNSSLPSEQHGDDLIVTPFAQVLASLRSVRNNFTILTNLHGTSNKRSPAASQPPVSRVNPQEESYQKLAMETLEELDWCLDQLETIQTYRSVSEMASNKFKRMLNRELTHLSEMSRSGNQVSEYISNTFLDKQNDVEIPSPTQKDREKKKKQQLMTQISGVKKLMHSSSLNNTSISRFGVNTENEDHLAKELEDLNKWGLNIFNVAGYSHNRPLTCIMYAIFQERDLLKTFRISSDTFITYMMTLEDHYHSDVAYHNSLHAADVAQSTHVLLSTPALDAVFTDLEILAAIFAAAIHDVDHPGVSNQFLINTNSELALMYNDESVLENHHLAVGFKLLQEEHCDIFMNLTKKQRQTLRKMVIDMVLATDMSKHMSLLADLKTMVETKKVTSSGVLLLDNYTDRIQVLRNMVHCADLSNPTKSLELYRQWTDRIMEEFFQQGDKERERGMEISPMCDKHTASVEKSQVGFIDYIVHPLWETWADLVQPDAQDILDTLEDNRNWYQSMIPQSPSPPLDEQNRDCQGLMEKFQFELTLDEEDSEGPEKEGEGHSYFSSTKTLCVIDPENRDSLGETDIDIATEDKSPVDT
# Chain of Glucocorticoid receptor (Homo sapiens) (P04150 whole entry, looked up, the tested form may be a part): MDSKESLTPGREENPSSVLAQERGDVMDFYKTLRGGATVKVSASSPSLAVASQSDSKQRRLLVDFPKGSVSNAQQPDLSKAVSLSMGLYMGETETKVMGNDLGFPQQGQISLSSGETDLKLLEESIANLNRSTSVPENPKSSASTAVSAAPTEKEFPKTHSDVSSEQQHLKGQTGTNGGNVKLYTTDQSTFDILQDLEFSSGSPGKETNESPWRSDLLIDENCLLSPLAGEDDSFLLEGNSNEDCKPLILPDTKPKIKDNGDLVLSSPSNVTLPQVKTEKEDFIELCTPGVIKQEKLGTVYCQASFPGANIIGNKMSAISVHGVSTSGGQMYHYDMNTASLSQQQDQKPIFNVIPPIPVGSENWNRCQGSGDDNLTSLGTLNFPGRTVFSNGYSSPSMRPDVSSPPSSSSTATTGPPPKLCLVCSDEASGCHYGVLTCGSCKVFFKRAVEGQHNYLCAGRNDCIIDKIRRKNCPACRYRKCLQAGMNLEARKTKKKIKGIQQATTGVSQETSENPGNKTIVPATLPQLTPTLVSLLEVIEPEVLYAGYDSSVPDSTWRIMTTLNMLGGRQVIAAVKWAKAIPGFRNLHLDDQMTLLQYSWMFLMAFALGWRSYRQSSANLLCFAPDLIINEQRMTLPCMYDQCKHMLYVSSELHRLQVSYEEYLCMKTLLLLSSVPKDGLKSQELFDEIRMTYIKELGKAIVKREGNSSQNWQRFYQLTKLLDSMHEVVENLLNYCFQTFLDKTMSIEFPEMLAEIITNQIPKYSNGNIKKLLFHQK
# Chain of Cytochrome P450 2D6 (Homo sapiens) (P10635 whole entry, looked up): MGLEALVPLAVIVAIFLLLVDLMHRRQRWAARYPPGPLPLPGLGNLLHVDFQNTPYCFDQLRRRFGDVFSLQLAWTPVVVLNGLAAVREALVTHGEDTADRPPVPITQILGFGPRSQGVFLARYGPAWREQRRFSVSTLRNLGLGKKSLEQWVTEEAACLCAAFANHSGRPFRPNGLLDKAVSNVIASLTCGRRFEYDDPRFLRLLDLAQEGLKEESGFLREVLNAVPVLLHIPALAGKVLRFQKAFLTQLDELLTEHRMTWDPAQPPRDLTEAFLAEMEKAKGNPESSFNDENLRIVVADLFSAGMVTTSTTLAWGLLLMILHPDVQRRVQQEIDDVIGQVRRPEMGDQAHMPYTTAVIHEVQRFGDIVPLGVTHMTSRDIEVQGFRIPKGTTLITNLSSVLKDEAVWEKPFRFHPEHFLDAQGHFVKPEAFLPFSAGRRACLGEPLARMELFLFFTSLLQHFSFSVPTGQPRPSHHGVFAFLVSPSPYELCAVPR
# Chain of Cytochrome P450 1A2 (Homo sapiens) (P05177 whole entry, looked up): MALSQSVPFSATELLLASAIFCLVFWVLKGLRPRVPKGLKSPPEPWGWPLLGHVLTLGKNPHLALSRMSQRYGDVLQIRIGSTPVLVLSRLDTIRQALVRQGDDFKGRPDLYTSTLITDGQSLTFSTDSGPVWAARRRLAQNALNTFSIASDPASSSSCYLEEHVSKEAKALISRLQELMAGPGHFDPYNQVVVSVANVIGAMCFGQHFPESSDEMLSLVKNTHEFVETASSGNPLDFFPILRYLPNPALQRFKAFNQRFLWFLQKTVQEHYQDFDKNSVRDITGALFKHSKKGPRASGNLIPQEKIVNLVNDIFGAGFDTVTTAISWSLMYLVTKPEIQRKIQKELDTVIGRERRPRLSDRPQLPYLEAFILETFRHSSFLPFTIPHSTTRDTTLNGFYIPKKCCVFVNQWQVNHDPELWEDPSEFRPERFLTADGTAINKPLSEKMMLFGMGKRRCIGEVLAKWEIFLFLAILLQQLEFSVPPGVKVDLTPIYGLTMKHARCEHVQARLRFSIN
# Chain of Alpha-galactosidase (Coffea arabica) (Q42656 whole entry, looked up): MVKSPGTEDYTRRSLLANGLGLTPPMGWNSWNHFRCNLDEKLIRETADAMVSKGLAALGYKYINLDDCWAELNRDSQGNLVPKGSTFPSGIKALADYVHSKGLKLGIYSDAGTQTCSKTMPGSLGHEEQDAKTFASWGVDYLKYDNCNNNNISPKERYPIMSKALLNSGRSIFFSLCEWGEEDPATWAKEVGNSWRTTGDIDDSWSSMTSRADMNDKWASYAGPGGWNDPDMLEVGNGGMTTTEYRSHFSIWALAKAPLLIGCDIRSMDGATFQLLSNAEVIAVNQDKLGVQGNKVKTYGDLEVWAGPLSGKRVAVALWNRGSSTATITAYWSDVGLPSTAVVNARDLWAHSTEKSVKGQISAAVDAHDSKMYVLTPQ
# Chain of Cytochrome P450 2C9 (Homo sapiens) (P11712 whole entry, looked up): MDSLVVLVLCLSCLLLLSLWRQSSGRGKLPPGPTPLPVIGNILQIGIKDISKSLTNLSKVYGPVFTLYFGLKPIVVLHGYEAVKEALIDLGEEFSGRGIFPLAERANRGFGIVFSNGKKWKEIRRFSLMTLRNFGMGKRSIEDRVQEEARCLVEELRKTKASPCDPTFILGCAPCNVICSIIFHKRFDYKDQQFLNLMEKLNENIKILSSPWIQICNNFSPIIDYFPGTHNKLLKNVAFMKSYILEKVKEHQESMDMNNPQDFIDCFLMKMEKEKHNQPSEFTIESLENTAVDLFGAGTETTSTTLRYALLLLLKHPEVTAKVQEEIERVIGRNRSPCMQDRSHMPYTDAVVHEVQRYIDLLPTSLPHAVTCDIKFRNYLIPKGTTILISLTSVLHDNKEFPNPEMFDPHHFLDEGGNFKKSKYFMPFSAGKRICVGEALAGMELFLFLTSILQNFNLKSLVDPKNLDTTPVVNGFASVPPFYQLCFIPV
# Chain of Cytochrome P450 2C19 (Homo sapiens) (P33261 whole entry, looked up): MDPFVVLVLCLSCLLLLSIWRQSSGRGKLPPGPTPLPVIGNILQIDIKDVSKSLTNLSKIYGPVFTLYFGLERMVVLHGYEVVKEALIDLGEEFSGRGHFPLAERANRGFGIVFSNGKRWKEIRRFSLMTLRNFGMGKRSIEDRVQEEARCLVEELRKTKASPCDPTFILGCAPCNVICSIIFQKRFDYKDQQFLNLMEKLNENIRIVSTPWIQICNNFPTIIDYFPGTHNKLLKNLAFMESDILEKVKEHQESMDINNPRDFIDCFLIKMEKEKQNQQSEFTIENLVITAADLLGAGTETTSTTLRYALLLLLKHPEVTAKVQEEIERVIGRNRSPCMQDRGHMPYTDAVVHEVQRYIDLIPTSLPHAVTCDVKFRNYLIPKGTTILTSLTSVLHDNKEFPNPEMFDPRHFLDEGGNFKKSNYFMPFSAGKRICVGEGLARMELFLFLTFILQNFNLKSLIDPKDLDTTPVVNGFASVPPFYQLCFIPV
# Chain of Alpha-galactosidase A (Homo sapiens) (P06280 whole entry, looked up): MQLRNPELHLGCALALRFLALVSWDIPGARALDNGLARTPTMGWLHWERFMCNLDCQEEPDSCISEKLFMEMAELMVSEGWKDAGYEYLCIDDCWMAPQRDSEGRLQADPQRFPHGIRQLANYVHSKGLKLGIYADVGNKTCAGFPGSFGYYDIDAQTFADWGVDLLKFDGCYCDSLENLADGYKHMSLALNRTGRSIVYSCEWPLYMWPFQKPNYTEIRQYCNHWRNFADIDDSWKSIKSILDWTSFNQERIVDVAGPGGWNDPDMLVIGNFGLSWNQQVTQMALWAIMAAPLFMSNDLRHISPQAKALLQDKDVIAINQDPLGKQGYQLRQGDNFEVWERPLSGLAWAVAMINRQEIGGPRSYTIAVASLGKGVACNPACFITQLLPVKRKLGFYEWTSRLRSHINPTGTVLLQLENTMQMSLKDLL
# Chain of Guanine nucleotide-binding protein G(i) subunit alpha-1 (Homo sapiens) (P63096 whole entry, looked up): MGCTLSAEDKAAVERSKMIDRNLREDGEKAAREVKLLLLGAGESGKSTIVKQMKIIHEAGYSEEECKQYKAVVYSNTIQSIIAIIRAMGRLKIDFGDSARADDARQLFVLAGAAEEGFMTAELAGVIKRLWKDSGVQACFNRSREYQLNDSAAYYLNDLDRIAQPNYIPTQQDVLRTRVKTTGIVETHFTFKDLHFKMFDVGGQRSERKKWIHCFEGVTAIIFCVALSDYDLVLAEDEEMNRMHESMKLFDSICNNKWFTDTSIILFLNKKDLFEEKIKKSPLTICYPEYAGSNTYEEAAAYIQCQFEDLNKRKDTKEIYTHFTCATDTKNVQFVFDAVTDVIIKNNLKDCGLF
smiles,measurement,setting,value
C=C1C/C(=C\C)C(=O)O[C@@H]2CCN3CC=C(COC(=O)[C@]1(C)O)[C@H]23,Potency,[1],inactive
same,Potency,[2],> 46 µM
same,Potency,[3],> 46 µM
same,outcome,[4],inactive
same,outcome,[5],inactive
same,Potency,[6],inactive
same,Potency,[7],inactive
same,Potency,[8],inactive
O=c1cccc2n1C[C@H]1C[C@@H]2CN(CCO)C1,Potency,[1],15.8 µM (active)
same,Potency,[2],> 46 µM
same,Potency,[3],> 46 µM
same,outcome,[4],inactive
same,outcome,[5],inactive
same,Potency,[6],inactive
same,Potency,[7],inactive
same,Potency,[8],inactive
CCCCc1nc(N2CCNCC2)c(C#N)c2c1CSC(C)(C)C2,"activity change, negative = inhibition",[9],3.85%
same,outcome,[10],inactive
same,Potency,[2],> 20.6 µM
COc1ccc(OC)c([C@@H](O)[C@H](C)NC(C)(C)C)c1,"activity change, negative = inhibition",[9],8.72%
same,outcome,[10],inactive
same,Potency,[2],> 20.6 µM
same,activation,[11],0.127%
C=C(C)[C@H]1Cc2c(ccc3c2O[C@H]2COc4cc(OC)c(OC)cc4[C@@H]2C3=O)O1,"activity change, negative = inhibition",[9],7.51% [at 38 µM]
same,Potency,[2],> 46 µM
same,Potency,[3],> 46 µM
same,outcome,[4],inactive
same,outcome,[5],inactive
same,Potency,[12],inactive
same,Potency,[8],2.51 µM (active)
same,outcome,[13],inactive
same,outcome,[14],inactive
same,outcome,[15],inactive
same,outcome,[16],inactive
same,outcome,[17],inactive
CN1CCc2cc3c(cc2[C@@H]1[C@H]1OC(=O)c2c1ccc1c2OCO1)OCO3,Potency,[1],15.8 µM (active) and 12.6 µM (active)
same,Potency,[2],> 46 µM
same,Potency,[3],> 46 µM
same,outcome,[4],inactive
same,outcome,[5],inactive
same,Potency,[6],3.98 µM (active)
same,Potency,[7],15.8 µM (active)
same,Potency,[8],100 nM (active) and 15.8 nM (active)
O=CN1C[C@H]2C[C@@H](C1)c1cccc(=O)n1C2,Potency,[1],inactive
same,Potency,[2],> 46 µM
same,Potency,[3],> 46 µM
same,outcome,[4],inactive
same,outcome,[5],inactive
same,Potency,[6],inactive
same,Potency,[7],inactive
same,Potency,[8],inactive
CCc1nc(N2CCNCC2)c(C#N)c2c1CSC(C)(C)C2,"activity change, negative = inhibition",[9],-1.4%
same,outcome,[10],inactive
same,Potency,[2],> 20.6 µM
Ic1ccccc1CN[C@@H]1C2CCN(CC2)[C@H]1C(c1ccccc1)c1ccccc1,Potency,[1],12.6 µM (active)
same,"activity change, negative = inhibition",[18],-6.46% [at 38 µM]
same,Potency,[2],> 46 µM
same,Potency,[3],> 46 µM
same,outcome,[4],inactive
same,Potency,[12],inactive
same,Potency,[19],inactive
same,Potency,[7],0.0631 µM (active)
same,Potency,[20],inactive
same,Potency,[21],inactive
same,outcome,[13],inactive
same,outcome,[14],inactive
same,outcome,[15],inactive
same,outcome,[16],inactive
same,outcome,[17],inactive
